# Experimental data published in the supplement of paper PMC8728848.
# Many of the other results were omitted from the sample, so the strongest signals are more common in it than they were.
# Tests used:
# Experiment in all cases: glycan array binding signal (z-score within array); higher = stronger binding
# Details in all cases: glycan notation: IUPAC condensed, linker removed
# Fuc(a1-2)Gal(b1-3)GlcNAc = biological target: Fuc(a1-2)Gal(b1-3)GlcNAc
# Method in brief: (§1)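 Glycan array data were curated from 3228 arrays in the Consortium for Functional Glycomics database and kept only where the protein sequence was available. Glycan names were converted to IUPAC-condensed notation, and columns mapping to the same glycan were averaged. The binding signal is a within-array Z-score, averaged across arrays of the same protein sequence at different concentrations or buffers and across linkers. Negative Z-scores can be read as non-binding.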
# [1] = biological target: Fuc(a1-2)Gal(b1-3)GlcNAc(b1-3)Gal(b1-4)Glc
# Method in brief: as §1
# [2] = biological target: Fuc(a1-2)Gal(b1-3)[Fuc(a1-4)]GlcNAc
# Method in brief: as §1
# [3] = biological target: Fuc(a1-2)Gal(b1-4)GlcNAc(b1-2)Man(a1-3)[Fuc(a1-2)Gal(b1-4)GlcNAc(b1-2)Man(a1-6)]Man(b1-4)GlcNAc(b1-4)GlcNAc
# Method in brief: as §1
# [4] = biological target: Fuc(a1-2)Gal(b1-4)[Fuc(a1-3)]GlcNAc
# Method in brief: as §1
# [5] = biological target: Fuc(a1-2)[GalNAc(a1-3)]Gal(b1-3)GlcNAc
# Method in brief: as §1
# [6] = biological target: Gal(a1-3)Gal(b1-3)[Fuc(a1-4)]GlcNAc(b1-2)Man(a1-3)[Gal(a1-3)Gal(b1-3)[Fuc(a1-4)]GlcNAc(b1-2)Man(a1-6)]Man(b1-4)GlcNAc(b1-4)GlcNAc
# Method in brief: as §1
# [7] = biological target: Gal(a1-3)Gal(b1-4)[Fuc(a1-3)]GlcNAc
# Method in brief: as §1
# [8] = biological target: Gal(a1-4)Gal(b1-4)GlcNAc(b1-2)Man(a1-3)[Gal(a1-4)Gal(b1-4)GlcNAc(b1-2)Man(a1-6)]Man(b1-4)GlcNAc(b1-4)GlcNAc
# Method in brief: as §1
# Gal(b1-2)Gal = biological target: Gal(b1-2)Gal
# Method in brief: as §1
# [9] = biological target: Gal(b1-3)GalNAc(b1-4)[Neu5Ac(a2-3)]Gal(b1-4)Glc
# Method in brief: as §1
# [10] = biological target: Gal(b1-3)GlcNAc(b1-3)Gal(b1-4)Glc
# Method in brief: as §1
# [11] = biological target: Gal(b1-3)GlcNAc(b1-3)Gal(b1-4)[Fuc(a1-3)]GlcNAc(b1-6)[Gal(b1-3)GlcNAc(b1-3)]Gal(b1-4)Glc
# Method in brief: as §1
# [12] = biological target: Gal(b1-3)[Fuc(a1-4)]GlcNAc
# Method in brief: as §1
# [13] = biological target: Gal(b1-3)[Fuc(a1-4)]GlcNAc(b1-2)Man(a1-3)[Gal(b1-3)[Fuc(a1-4)]GlcNAc(b1-2)Man(a1-6)]Man(b1-4)GlcNAc(b1-4)GlcNAc
# Method in brief: as §1
# [14] = biological target: Gal(b1-3)[Fuc(a1-4)]GlcNAc(b1-2)Man(a1-3)[Gal(b1-3)[Fuc(a1-4)]GlcNAc(b1-2)Man(a1-6)]Man(b1-4)GlcNAc(b1-4)[Fuc(a1-6)]GlcNAc
# Method in brief: as §1
# [15] = biological target: Gal(b1-4)GlcNAc(b1-2)Man(a1-3)[Gal(b1-4)GlcNAc(b1-2)Man(a1-6)]Man(b1-4)GlcNAc(b1-4)GlcNAc
# Method in brief: as §1
# [16] = biological target: GalNAc(b1-4)GlcNAc(b1-2)Man(a1-3)[GalNAc(b1-4)GlcNAc(b1-2)Man(a1-6)]Man(b1-4)GlcNAc(b1-4)GlcNAc
# Method in brief: as §1
# [17] = biological target: GlcNAc(b1-3)Gal(b1-4)GlcNAc(b1-3)Gal(b1-4)GlcNAc
# Method in brief: as §1
# Kdn(a2-3)Gal(b1-4)Glc = biological target: Kdn(a2-3)Gal(b1-4)Glc
# Method in brief: as §1
# [18] = biological target: Man(a1-2)Man(a1-2)Man(a1-6)[Man(a1-3)]Man
# Method in brief: as §1
# [19] = biological target: Neu5Ac(a2-3)Gal(b1-3)GlcNAc6S
# Method in brief: as §1
# [20] = biological target: Neu5Ac(a2-3)Gal(b1-3)[Fuc(a1-4)]GlcNAc(b1-3)Gal(b1-4)[Fuc(a1-3)]GlcNAc
# Method in brief: as §1
# [21] = biological target: Neu5Ac(a2-3)Gal(b1-4)GlcNAc(b1-3)Gal(b1-4)GlcNAc
# Method in brief: as §1
# [22] = biological target: Neu5Ac(a2-6)Gal(b1-4)GlcNAc(b1-3)Gal(b1-4)GlcNAc(b1-3)Gal(b1-4)GlcNAc
# Method in brief: as §1
# Neu5Ac(a2-6)GalNAc = biological target: Neu5Ac(a2-6)GalNAc
# Method in brief: as §1
# [23] = biological target: Neu5Ac9Ac(a2-3)Gal(b1-4)GlcNAc
# Method in brief: as §1
# [24] = biological target: Fuc(a1-2)Gal(b1-4)[Fuc(a1-3)]GlcNAc(b1-3)Gal(b1-4)[Fuc(a1-3)]GlcNAc
# Method in brief: as §1
# [25] = biological target: Fuc(a1-3)[Gal(b1-4)]GlcNAc(b1-3)Gal(b1-3)[Fuc(a1-4)]GlcNAc
# Method in brief: as §1
# [26] = biological target: Fuc(a1-3)[Gal3S(b1-4)]Glc6S
# Method in brief: as §1
# Gal(b1-3)GalNAc = biological target: Gal(b1-3)GalNAc
# Method in brief: as §1
# [27] = biological target: Gal(b1-4)GlcNAc(b1-3)Gal(b1-4)[Fuc(a1-3)]GlcNAc(b1-3)Gal(b1-4)[Fuc(a1-3)]GlcNAc
# Method in brief: as §1
# [28] = biological target: Gal(b1-4)GlcNAc(b1-3)[GlcNAc(b1-6)]Gal(b1-4)GlcNAc
# Method in brief: as §1
# [29] = biological target: Gal(b1-4)GlcNAc(b1-6)[Gal(b1-3)]GalNAc
# Method in brief: as §1
# [30] = biological target: Gal3S(b1-4)[Fuc(a1-3)]Glc
# Method in brief: as §1
# Gal4S6S(b1-4)GlcNAc = biological target: Gal4S6S(b1-4)GlcNAc
# Method in brief: as §1
# Glc(a1-6)Glc(a1-6)Glc = biological target: Glc(a1-6)Glc(a1-6)Glc
# Method in brief: as §1
# GlcA(b1-6)Gal = biological target: GlcA(b1-6)Gal
# Method in brief: as §1
# [31] = biological target: Man(a1-2)Man(a1-3)[Man(a1-2)Man(a1-6)]Man(a1-6)[Man(a1-2)Man(a1-2)Man(a1-3)]Man
# Method in brief: as §1
# [32] = biological target: Man(a1-2)Man(a1-6)[Man(a1-3)]Man(a1-6)[Man(a1-2)Man(a1-2)Man(a1-3)]Man(b1-4)GlcNAc(b1-4)GlcNAc
# Method in brief: as §1
# Man(a1-3)[Man(a1-6)]Man = biological target: Man(a1-3)[Man(a1-6)]Man
# Method in brief: as §1
# [33] = biological target: Neu5Ac(a2-3)Gal(b1-3)GalNAc(b1-4)[Neu5Ac(a2-3)]Gal(b1-4)Glc
# Method in brief: as §1
# [34] = biological target: Neu5Ac(a2-3)Gal(b1-4)GlcNAc(b1-3)Gal(b1-3)GlcNAc
# Method in brief: as §1
# [35] = biological target: Neu5Ac(a2-3)Gal(b1-4)[Fuc(a1-3)]GlcNAc(b1-3)Gal
# Method in brief: as §1
# [36] = biological target: Neu5Ac(a2-3)[GalNAc(b1-4)]Gal(b1-4)Glc
# Method in brief: as §1
# [37] = biological target: Neu5Ac(a2-6)Gal(b1-4)GlcNAc(b1-2)Man(a1-3)[GlcNAc(b1-2)Man(a1-6)]Man(b1-4)GlcNAc(b1-4)GlcNAc
# Method in brief: as §1
# [38] = biological target: Neu5Ac(a2-6)GalNAc(b1-4)GlcNAc
# Method in brief: as §1
binder,measurement,setting,value
"SLP (Clostridium difficile), Q183M8 (protein) MATTGTQGYTVVKNDWKKAVKQLQDGLKDNSIGKITVSFNDGVVGEVAPKSANKKADRDAAAEKLYNLVNTQLDKLGDGDYVDFSVDYNLENKIITNQADAEAIVTKLNSLNEKTLIDIATKDTFGMVSKTQDSEGKNVAATKALKVKDVATFGLKSGGSEDTGYVVEMKAGAVEDKYGKVGDSTAGIAINLPSTGLEYAGKGTTIDFNKTLKVDVTGGSTPSAVAVSGFVTKDDTDLAKSGTINVRVINAKEESIDIDASSYTSAENLAKRYVFDPDEISEAYKAIVALQNDGIESNLVQLVNGKYQVIFYPEGKRLETKSLEHHHHHH",glycan array binding signal (z-score),Fuc(a1-2)Gal(b1-3)GlcNAc,-0.17
same,glycan array binding signal (z-score),[1],3.53
same,glycan array binding signal (z-score),[2],-0.18
same,glycan array binding signal (z-score),[3],3.46
same,glycan array binding signal (z-score),[4],-0.174
same,glycan array binding signal (z-score),[5],-0.175
same,glycan array binding signal (z-score),[6],12.1
same,glycan array binding signal (z-score),[7],-0.186
same,glycan array binding signal (z-score),[8],0.537
same,glycan array binding signal (z-score),Gal(b1-2)Gal,-0.185
same,glycan array binding signal (z-score),[9],-0.141
same,glycan array binding signal (z-score),[10],3.65
same,glycan array binding signal (z-score),[11],-0.152
same,glycan array binding signal (z-score),[12],-0.182
same,glycan array binding signal (z-score),[13],7.99
same,glycan array binding signal (z-score),[14],5.55
same,glycan array binding signal (z-score),[15],-0.173
same,glycan array binding signal (z-score),[16],6.19
same,glycan array binding signal (z-score),[17],-0.209
same,glycan array binding signal (z-score),Kdn(a2-3)Gal(b1-4)Glc,-0.2
same,glycan array binding signal (z-score),[18],-0.17
same,glycan array binding signal (z-score),[19],-0.167
same,glycan array binding signal (z-score),[20],-0.057
same,glycan array binding signal (z-score),[21],-0.18
same,glycan array binding signal (z-score),[22],-0.187
same,glycan array binding signal (z-score),Neu5Ac(a2-6)GalNAc,-0.177
same,glycan array binding signal (z-score),[23],-0.188
"RfpB (Mycobacterium tuberculosum), O05594 (protein) MAAGLVTASMSLSTAVAHAGPSPNWDAVAQCESGGNWAANTGNGKYGGLQFKPATWAAFGGVGNPAAASREQQIAVANRVLAEQGLDAWPTCGAASGLPIALWSKPAQGIKHAGPSPNWDAVAQCESGGNWAANTGNGKYGGLQFKPATWAAFGGVGNPAAASREQQIAVANRVLAEQGLDAWPTCGA",glycan array binding signal (z-score),Fuc(a1-2)Gal(b1-3)GlcNAc,0.352
same,glycan array binding signal (z-score),[24],-0.487
same,glycan array binding signal (z-score),[25],-0.065
same,glycan array binding signal (z-score),[26],2.53
same,glycan array binding signal (z-score),Gal(b1-3)GalNAc,-0.202
same,glycan array binding signal (z-score),[15],-0.1
same,glycan array binding signal (z-score),[27],9.72
same,glycan array binding signal (z-score),[28],2.74
same,glycan array binding signal (z-score),[29],-0.262
same,glycan array binding signal (z-score),[30],-0.568
same,glycan array binding signal (z-score),Gal4S6S(b1-4)GlcNAc,0.03
same,glycan array binding signal (z-score),Glc(a1-6)Glc(a1-6)Glc,-0.239
same,glycan array binding signal (z-score),GlcA(b1-6)Gal,-0.284
same,glycan array binding signal (z-score),[31],-0.097
same,glycan array binding signal (z-score),[32],-0.426
same,glycan array binding signal (z-score),Man(a1-3)[Man(a1-6)]Man,9.95
same,glycan array binding signal (z-score),[33],4.02
same,glycan array binding signal (z-score),[34],-0.23
same,glycan array binding signal (z-score),[35],-0.07
same,glycan array binding signal (z-score),[36],-0.524
same,glycan array binding signal (z-score),[37],-0.499
same,glycan array binding signal (z-score),[38],-0.639
